In all, about 39,000 compounds went through this assay and about 3,300 (8.5%) were called active. Shown is part of a subset that was picked to be rich in actives.

The test system of this assay is HepG2. Nature of the assay: cytotoxicity call (relative viability < 0.9). As to conditions: 10 µM.
For `COc1ccc(S(=O)(=O)N2C[C@@H](O)COC[C@H]3O[C@H](CC(=O)NCCN4CCCCC4)CC[C@@H]32)cc1`, the cytotoxicity call is “inactive”.

Regarding `O=P(O)(O)C(Cl)(Cl)P(=O)(O)O`, the cytotoxicity call is “active”.

On to `C[C@@H]1CCCCO[C@@H](CN(C)CC2CCCCC2)[C@H](C)CN([C@@H](C)CO)C(=O)c2cc(NC(=O)Cc3ccccc3)ccc2O1`, for which the cytotoxicity call is “inactive”.

Consider `CNCCCC12CCC(c3ccccc31)c1ccccc12.Cl`, for which the cytotoxicity call was “active”.

Turning to `C[C@H]1CN([C@@H](C)CO)C(=O)c2cccc(NC(=O)Nc3ccccc3)c2O[C@@H]1CN(C)Cc1ccc(-c2ccccc2)cc1`, the cytotoxicity call was “inactive”.

As for `Cc1noc(C)c1NC(=O)Nc1ccc2c(c1)CC(=O)N([C@H](C)CO)C[C@@H](C)[C@@H](CN(C)Cc1ccc(C(F)(F)F)cc1)O2`, the cytotoxicity call is “inactive”.

For `Cc1noc(C)c1NC(=O)Nc1ccc2c(c1)CC(=O)N([C@@H](C)CO)C[C@H](C)[C@@H](CN(C)S(C)(=O)=O)O2`, the cytotoxicity call was “inactive”.

`COc1ccc(S(=O)(=O)N[C@@H]2C=C[C@@H](CC(=O)N3CCC(Cc4ccccc4)CC3)O[C@H]2CO)cc1`: the cytotoxicity call is “inactive”.

As for `COc1ccc([C@H]([C@@H](O)Cc2ccccc2)N(C[C@H](/C=C/c2ccccc2)NC(=O)C(Cl)(Cl)Cl)[C@@H](Cc2ccccc2)C(OC)OC)cc1`, the cytotoxicity call is “inactive”.

As to `C[C@@H]1CCCCO[C@@H](CN(C)CC2CCCCC2)[C@@H](C)CN([C@@H](C)CO)C(=O)c2cc(NC(=O)Cc3ccccc3)ccc2O1`, the cytotoxicity call was “inactive”.

Consider `C[C@@H]1CN([C@@H](C)CO)C(=O)Cc2cc(NS(C)(=O)=O)ccc2O[C@H]1CN(C)C(=O)Nc1ccc(F)cc1`, for which the cytotoxicity call is “inactive”.

For the compound `CC(CO)(CO)NS(=O)(=O)c1ccccc1`, the cytotoxicity call was “inactive”.

Take `C[C@@H]1CN([C@H](C)CO)C(=O)c2cc(C3=CCCC3)cnc2O[C@@H]1CN(C)C(=O)Nc1ccc(C(F)(F)F)cc1`: the cytotoxicity call is “active”.

`Cc1ccc(S(=O)(=O)Nc2cccc3c2O[C@H](CN(C)S(=O)(=O)c2ccccc2)[C@@H](C)CN([C@H](C)CO)C3=O)cc1`: the cytotoxicity call was “inactive”.

Consider `COc1ccc(NC(=O)N(C)C[C@H]2OCCCC[C@@H](C)Oc3ccc(NS(=O)(=O)c4cccs4)cc3C(=O)N([C@H](C)CO)C[C@@H]2C)cc1`, for which the cytotoxicity call is “inactive”.

In the case of `COc1ccccc1C#Cc1ccc2c(c1)O[C@H](CN(C)Cc1cccnc1)[C@@H](C)CN([C@@H](C)CO)S2(=O)=O`, the cytotoxicity call was “inactive”.

Turning to `C[C@@H]1CCCCO[C@@H](CN(C)C(=O)Nc2cccc3ccccc23)[C@@H](C)CN([C@@H](C)CO)C(=O)c2cc(NC(=O)Cc3ccccc3)ccc2O1`, the cytotoxicity call was “inactive”.

Consider `O=C(C[C@H]1CC[C@H]2[C@@H](COC[C@H](O)CN2S(=O)(=O)c2cccc(Cl)c2)O1)NCCCN1CCOCC1`, for which the cytotoxicity call was “inactive”.

In the case of `C[C@@H]1CCCCO[C@@H](CN(C)CC2CCCCC2)[C@H](C)CN([C@H](C)CO)C(=O)c2cc(NS(=O)(=O)c3cccs3)ccc2O1`, the cytotoxicity call was “inactive”.

For the compound `COc1ccc(NC(=O)Nc2ccc3c(c2)C(=O)N([C@H](C)CO)C[C@H](C)[C@@H](CN(C)C(=O)Nc2ccc(C(F)(F)F)cc2)OCCCC[C@H](C)O3)cc1`, the cytotoxicity call is “inactive”.

Turning to `C[C@@H]1CN([C@H](C)CO)C(=O)c2cc(NC(=O)Nc3ccc(F)cc3)ccc2O[C@@H](C)CCCCO[C@@H]1CN(C)C(=O)C1CCCCC1`, the cytotoxicity call is “inactive”.

Consider `CC(=O)NCc1c(I)c(NC(C)=O)c(I)c(C(=O)O)c1I`, for which the cytotoxicity call is “inactive”.

As to `CCCOc1cc(N)ccc1C(=O)OCCN(CC)CC.Cl`, the cytotoxicity call was “inactive”.

Turning to `OCCN1CCN(c2ncnc3c2ncn3[C@H]2CN(Cc3ccccc3)C[C@@H](CO)O2)CC1`, the cytotoxicity call is “inactive”.

On to `C[C@@H]1CN([C@H](C)CO)C(=O)Cc2cc(NC(=O)Nc3ccc(F)cc3)ccc2O[C@@H]1CN(C)C(=O)Nc1ccc(C(F)(F)F)cc1`, for which the cytotoxicity call is “inactive”.

In the case of `C[C@H](NC(=O)[C@H]1N[C@H]2c3ccc(-c4ccc(C(=O)N(C)C)cc4)c(=O)n3C[C@H]2[C@@H]1CO)c1ccccc1`, the cytotoxicity call is “inactive”.

`C[C@@H]1CCCCO[C@H](CN(C)S(C)(=O)=O)[C@H](C)CN([C@@H](C)CO)C(=O)c2cc(N(C)C)ccc2O1`: the cytotoxicity call is “inactive”.

On to `C=CCN(CC=C)S(=O)(=O)c1nnc[nH]1`, for which the cytotoxicity call was “inactive”.

On to `C[C@H]1CN([C@@H](C)CO)C(=O)Cc2cc(NC(=O)Nc3ccc(C(F)(F)F)cc3)ccc2O[C@@H]1CN(C)Cc1ccc(C(=O)O)cc1`, for which the cytotoxicity call is “inactive”.

Take `C[C@H](CO)N1C[C@H](C)[C@@H](CN(C)C(=O)Nc2cccc3ccccc23)OCCCC[C@H](C)Oc2ccc(NC(=O)CCC(F)(F)F)cc2C1=O`: the cytotoxicity call is “active”.

On to `C[C@@H]1CN([C@H](C)CO)C(=O)c2ccccc2-c2ccccc2CO[C@H]1CN(C)C(=O)Nc1ccc(-c2ccccc2)cc1`, for which the cytotoxicity call was “active”.

On to `C[C@H]1CN([C@@H](C)CO)C(=O)Cc2cc(NC(=O)c3ccncc3)ccc2O[C@H]1CN(C)S(=O)(=O)c1ccc(Cl)cc1`, for which the cytotoxicity call was “inactive”.

In the case of `C[C@@H]1CN([C@H](C)CO)C(=O)CCCn2cc(nn2)CO[C@@H]1CN(C)C(=O)Nc1cccc(Oc2ccccn2)c1`, the cytotoxicity call is “inactive”.

`CC(C)C[C@H](NC(=O)CNC(=O)c1cc(Cl)ccc1Cl)B1OC(=O)C[C@](CC(=O)O)(C(=O)O)O1`: the cytotoxicity call is “active”.

In the case of `COc1cc(C=O)ccc1O`, the cytotoxicity call is “active”.

As for `Cc1ccc(S(=O)(=O)Nc2ccc3c(c2)C(=O)N([C@H](C)CO)C[C@H](C)[C@H](CN(C)C(=O)Cc2ccccc2)OCCCC[C@H](C)O3)cc1`, the cytotoxicity call was “inactive”.

Regarding `C[C@H]1CN([C@@H](C)CO)C(=O)Cc2cc(NC(=O)Nc3ccc(C(F)(F)F)cc3)ccc2O[C@@H]1CN(C)Cc1ccncc1`, the cytotoxicity call is “active”.

Consider `C[C@@H]1CN([C@@H](C)CO)S(=O)(=O)c2ccc(C#Cc3ccncc3)cc2O[C@H]1CN(C)C(=O)C1CCCCC1`, for which the cytotoxicity call is “active”.

Consider `C[C@@H]1CCCCO[C@@H](CN(C)S(=O)(=O)c2cccs2)[C@@H](C)CN([C@H](C)CO)C(=O)c2cc(NC(=O)CCC(F)(F)F)ccc2O1`, for which the cytotoxicity call was “inactive”.

On to `COc1ccc(CN(C)C[C@@H]2OCCCC[C@H](C)Oc3ccc(NC(=O)NC(C)C)cc3C(=O)N([C@H](C)CO)C[C@@H]2C)cc1`, for which the cytotoxicity call is “inactive”.

Regarding `C[C@@H]1CN([C@@H](C)CO)C(=O)Cc2cc(NC(=O)Cc3ccccc3)ccc2O[C@H]1CN(C)C(=O)Nc1ccc(C(F)(F)F)cc1`, the cytotoxicity call is “inactive”.

As to `C[C@@H]1CCCCO[C@H](CN(C)C(=O)c2ccccc2)[C@@H](C)CN([C@H](C)CO)C(=O)c2cc(NS(=O)(=O)c3ccc(F)cc3)ccc2O1`, the cytotoxicity call is “inactive”.

On to `C[C@H]1CN([C@@H](C)CO)C(=O)c2cccc(NS(C)(=O)=O)c2O[C@@H]1CN(C)C(=O)Nc1ccccc1`, for which the cytotoxicity call was “inactive”.

As for `C[C@@H]1CCCCO[C@H](CN(C)S(=O)(=O)c2ccccc2)[C@H](C)CN([C@H](C)CO)C(=O)c2cc(NC(=O)Nc3ccccc3)ccc2O1`, the cytotoxicity call is “inactive”.

As for `C[C@@H]1CN([C@@H](C)CO)C(=O)c2cc(NC(=O)Nc3ccc(C(F)(F)F)cc3)ccc2O[C@@H]1CN(C)Cc1ccc(Oc2ccccc2)cc1`, the cytotoxicity call was “active”.

With `O=C(O)c1ccc2[nH]cnc2n1`, the cytotoxicity call is “inactive”.

With `COc1ccc(NC(=O)Nc2ccc3c(c2)CC(=O)N([C@@H](C)CO)C[C@H](C)[C@@H](CN(C)CC2CCCCC2)O3)cc1`, the cytotoxicity call is “inactive”.

On to `COc1ccc(S(=O)(=O)N(C)C[C@@H]2Oc3ccc(NS(=O)(=O)c4c(C)noc4C)cc3CC(=O)N([C@@H](C)CO)C[C@H]2C)cc1`, for which the cytotoxicity call was “inactive”.

Take `C[C@H]1CN([C@@H](C)CO)C(=O)c2cc(NC(=O)C3CC3)ccc2O[C@@H]1CN(C)C(=O)NC1CCCCC1`: the cytotoxicity call is “inactive”.

With `C[C@@H]1CN([C@H](C)CO)C(=O)c2cc(NC(=O)Nc3ccc(C(F)(F)F)cc3)ccc2O[C@H]1CN(C)C(=O)NC1CCCCC1`, the cytotoxicity call is “inactive”.

Take `C[C@H](O)C#Cc1cnc2c(c1)C(=O)N([C@H](C)CO)C[C@@H](C)[C@H](CN(C)Cc1cncnc1)O2`: the cytotoxicity call was “inactive”.

As for `C[C@@H]1CN([C@@H](C)CO)C(=O)Cc2cc(NC(=O)Nc3cccc4ccccc34)ccc2O[C@H]1CN(C)S(=O)(=O)c1cccs1`, the cytotoxicity call was “inactive”.

`COc1ccccc1S(=O)(=O)N[C@H]1CC[C@H](CCNC(=O)C2CC2)O[C@@H]1CO`: the cytotoxicity call is “inactive”.

As for `CCCNC(=O)C[C@H]1CC[C@@H]2[C@H](COc3ccc(NC(=O)c4ccc5c(c4)OCO5)cc3C(=O)N2C)O1`, the cytotoxicity call is “inactive”.

As to `CCOC(=O)[C@H]1C/C=C/C[C@H](C(=O)OCC)C(=O)O[C@H]2[C@@H](OC)O[C@H](CO)[C@@H](OC(=O)Nc3ccc4c(c3)OCO4)[C@@H]2OC1=O`, the cytotoxicity call was “active”.

With `C[C@@H]1CN([C@@H](C)CO)C(=O)Cc2cc(NS(=O)(=O)c3ccc(F)cc3)ccc2O[C@H]1CN(C)Cc1ccc(-c2ccccc2)cc1`, the cytotoxicity call is “inactive”.

With `COCC#Cc1ccc2c(c1)O[C@H](CN(C)S(=O)(=O)c1ccc(OC)cc1)[C@H](C)CN([C@H](C)CO)S2(=O)=O`, the cytotoxicity call was “inactive”.

With `CC(C)(C)OC(=O)CC[C@]1(C(=O)NCc2ccccc2)N=C(c2ccc(OCCCO)cc2)O[C@H]1c1ccccc1`, the cytotoxicity call is “active”.

On to `C[C@@H](NS(=O)(=O)C1CN(C(=O)OCc2ccccc2)C1)C(N)=O`, for which the cytotoxicity call was “inactive”.

As to `C=CCOC(=O)[C@H]1[C@@H]2C(=O)O[C@@H](c3ccccc3)[C@@H](c3ccccc3)N2[C@@H](c2ccc(OCCOC(=O)[C@@H]3C[C@@H]4C(=O)N5CCC[C@H]5C(=O)N4[C@@H]3c3cccc(OCCO)c3)cc2)[C@]12C(=O)Nc1ccc(I)cc12`, the cytotoxicity call was “inactive”.

With `C[C@H]1CN([C@@H](C)CO)C(=O)c2cccc(NS(=O)(=O)c3ccc(F)cc3)c2O[C@H]1CN(C)Cc1ccncc1`, the cytotoxicity call is “inactive”.
